# Data taken from the supplement of paper PMC7411054.
# Structures can show the parent of a compound that is named as a salt. Unmarked numbers belong to inactive results.
# Tested on: WPMY1-GM130-SQSTM1
# Experiment: phenotypically active (imaging signature differs from DMSO and reproducible) at any of 0.3-9 uM (binary (1 = active, 0 = inactive)); higher = active
# Conditions: treatment time: 24 h
# Procedure, shortened: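 The reporter lines, fifteen in total and built by gene editing in A549, HepG2 and WPMY1 cells, used BFP for segmentation alongside GFP and RFP/FusionRed markers. Each was treated at 0.3, 1, 3 or 9 µM for 24 h in four wells and then imaged live, with live-cell features normalised to solvent control wells. Deviation meant ≥3 of 4 wells beyond the 95th percentile of control Euclidean distances; reproducibility meant a median replicate Pearson correlation above the 95th percentile of non-replicates. Only conditions meeting both were scored as phenotypically active.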
row,SMILES,phenotypically active
1,CC[C@H]1CN2CC[C@H]1C[C@@H]2[C@@H](O)c1ccnc2ccc(OC)cc12 [Hydroquinidine HCl],0
2,COc1cc2c(c(OC)c1OC)-c1ccc(O)c(=O)cc1[C@@H](N)CC2 [Trimethylcolchicinic acid],0
3,C[C@@]1(CO)[C@H](O)CC[C@@]2(C)[C@H]1CC[C@H]1C[C@@H]3C[C@@]12CC[C@]3(O)CO [Aphidicolin],1 (active)
4,COC(=O)[C@@]1(O)C[C@H]2O[C@]1(C)n1c3ccccc3c3c4c(c5c6ccccc6n2c5c31)C(=O)NC4,1 (active)
5,COc1ccc(N(C(=O)Oc2c(C)cccc2C)c2ccnc(Nc3ccc(N4CCN(C)CC4)cc3)n2)c(OC)c1,0
6,COc1ccc2c(c[n+](C)c3c4cc5c(cc4ccc23)OCO5)c1OC [Chelerythrine chloride],0
7,CC[C@@H]1C=CC=CC[C@H](C)[C@@H](O)[C@](C)(O)C(=O)[C@H](C)[C@@H](O)[C@H](C)C(=O)[C@H](C)[C@@H](O)[C@H](C)C=CC(=O)O[C@H]2[C@@H](C)[C@@H](CC1)O[C@@]1(CC[C@@H](C)[C@@H](C[C@H](C)O)O1)[C@@H]2C [Oligomycin A],0
8,CC(C)[C@@]1(NC(=O)[C@@H]2C[C@@H]3c4cccc5[nH]cc(c45)C[C@H]3N(C)C2)O[C@@]2(O)[C@@H]3CCCN3C(=O)[C@H](Cc3ccccc3)N2C1=O [Dihydroergocristine mesylate],1 (active)
9,O=c1[nH]c2ccccc2n1C1CCN(CCCC(c2ccc(F)cc2)c2ccc(F)cc2)CC1 [pimozide],0
10,C[C@]12CC[C@H]3[C@@H](CC[C@]4(O)C[C@@H](O)CC[C@]34C=O)[C@@]1(O)CC[C@@H]2C1=CC(=O)OC1 [Strophanthidin],1 (active)
11,CN1CCC2=C[C@H](O)[C@H]3OC(=O)c4cc5c(cc4[C@H]3[C@@H]21)OCO5 [Hippeastrine hydrobromide],0
12,C=C1[C@@H](O)C2C=CC[C@H](C)C(=O)[C@](C)(O)C=C[C@@H](OC(C)=O)[C@]23C(=O)N[C@H](Cc2ccccc2)[C@@H]3[C@@H]1C (stereo partly specified) [Cytochalasin D],1 (active)
13,COc1ccc(C[C@H]2NC[C@H](O)[C@H]2OC(C)=O)cc1 [Anisomycin],1 (active)
14,C[C@@H]1CC[C@H]2[C@@H](C)C(=O)O[C@@H]3O[C@@]4(C)CC[C@@H]1[C@]32OO4 [Artemisinin],1 (active)
15,O=C1NC(=O)c2c1c1c3ccccc3n3c1c1c2c2ccccc2n1C1CCC3O1,1 (active)
16,Cc1sc2c(c1C)C(c1ccc(Cl)cc1)=N[C@@H](CC(=O)OC(C)(C)C)c1nnc(C)n1-2,1 (active)
17,CN1C[C@H](C(=O)N[C@]2(C)O[C@@]3(O)[C@@H]4CCCN4C(=O)[C@H](Cc4ccccc4)N3C2=O)C[C@@H]2c3cccc4[nH]cc(c34)C[C@H]21.CN1C[C@H](C(=O)N[C@]2(C)O[C@@]3(O)[C@@H]4CCCN4C(=O)[C@H](Cc4ccccc4)N3C2=O)C[C@@H]2c3cccc4[nH]cc(c34)C[C@H]21 [dihydroergotamine],1 (active)
18,C[C@@]12C(=O)OC(=O)[C@]1(C)[C@H]1CC[C@@H]2O1 [Cantharidin],1 (active)

row,SMILES,phenotypically active
1,COc1cc2c(c(OC)c1OC)-c1ccc(OC)c(=O)cc1[C@@H](NC(C)=O)CC2 [colchicine],1 (active)
2,CC(C)(O)[C@H]1O[C@H]2CC[C@@]3(C)[C@@](O)(CC[C@H]4Cc5c([nH]c6ccccc56)[C@@]43C)C2=CC1=O [paxilline],1 (active)
3,N#CC(C#N)=NNc1cccc(Cl)c1,1 (active)
4,Cc1c(C(=O)Nc2cccc(C(F)(F)F)c2)cc(-c2ccccc2)n1CCCN1CCOCC1,0
5,CCN1CCN(C(=O)Cc2ccc(Nc3ncc(F)c(Nc4ccc(C(=O)Nc5ccccc5Cl)cc4)n3)cc2)CC1,0
6,CC(C)(C)c1cc(C=C(C#N)C#N)cc(Br)c1O,0
7,O=C(NCCN1CCC2(CC1)C(=O)NCN2c1cccc(F)c1)c1ccc(F)c(F)c1 [ML 298 hydrochloride],1 (active)
8,CC(C)(N)Cc1ccccc1 [phentermine],1 (active)
9,CCn1cnc2c(Nc3cccc(Cl)c3)nc(N[C@H]3CCCC[C@H]3N)nc21,1 (active)
10,O=C(Nc1ccncc1)C(=O)c1cn(Cc2ccc(Cl)cc2)c2ccccc12 [Indibulin],1 (active)
11,CC[C@@H](C(=O)[C@@H](C)[C@@H](O)[C@H](C)[C@@H]1O[C@@H]([C@@H](CC)C(=O)O)CC[C@@H]1C)[C@H]1O[C@]2(C=C[C@@H](O)[C@]3(CC[C@@](C)([C@H]4CC[C@](O)(CC)[C@H](C)O4)O3)O2)[C@H](C)C[C@@H]1C [Salinomycin Sodium],1 (active)
12,CC[C@@H](CO)NC(=O)[C@@H]1C=C2c3cccc4c3c(cn4C)C[C@H]2N(C)C1 [methysergide],0
13,CN1C[C@H](C(=O)N[C@]2(C)O[C@@]3(O)[C@@H]4CCCN4C(=O)[C@H](Cc4ccccc4)N3C2=O)C=C2c3cccc4[nH]cc(c34)C[C@H]21 [ergotamine],1 (active)
14,C[C@H](CCC(=O)O)C[C@H](C)C[C@H](C)C(=O)/C=C(\O)[C@H](C)C[C@H](C)C/C=C/[C@@H](C)[C@@H](O)[C@@H](C)[C@@H](O)C[C@@H]1CC[C@@](C)([C@H]2CC[C@@](C)([C@@H](C)O)O2)O1 [Ionomycin free acid],1 (active)
15,N#CC(C#N)=NNc1ccc(OC(F)(F)F)cc1,1 (active)
16,COC1=CC(C)=C[C@@H](C)[C@@H](O)[C@@H](C)CC(C)=CC=C[C@H](OC)[C@@H]([C@@H](C)[C@@H](O)[C@H](C)[C@@]2(O)C[C@@H](O)[C@H](C)[C@@H](C(C)C)O2)OC1=O [Bafilomycin A1],1 (active)
17,COc1cc([C@@H]2c3cc4c(cc3[C@H](O)[C@H]3COC(=O)[C@H]23)OCO4)cc(OC)c1OC [Podophyllotoxin],1 (active)
18,CC[C@]12C=CCN3CC[C@]4(C(=C(C(=O)OC)C1)Nc1ccccc14)[C@@H]32 [Tabersonine dichlorhydrate],1 (active)
